Laboratory results published in PubChem BioAssay AID686971 (National Center for Advancing Translational Sciences (NCATS), 2013).
Out of some 360,000 compounds screened, about 7,500 (2.1%) were called active. Another 8% or so got no clear call; they are omitted. The entries come from a sample that favours actives as a whole. Values without a mark were called inactive. The call rests on the fitted dose curve; in most records, active means well fitted cell-killing curve with a large enough effect; inconclusive means small, poorly fitted or top-dose-only effect, or effect the other way, or another doubt; inactive means no such curve, though single readings can be large or run the other way.

assay: qHTS for induction of synthetic lethality in tumor cells producing 2HG: qHTS for the HT-1080-IDH1KD cell line; conditions: HT-1080 IDH1 knockdown viability, ATP luminescence, 48 h; series mostly up to 46.1 µM; activity, negative = toxicity: at the top concentration
Description: Unbiased genomic sequencing for 22 glioma genomes found recurrent mutation of IDH1 on chromosome 2q33, a gene encoding the cytosolic isoform of IIDH1 associated with the tri-carboxylic acid cycle (TCA) that catalyzes the oxidative decarboxylation of isocitrate, yielding alpha-ketoglutarate and CO2 via NADP+ to NADPH conversion. Subsequent studies confirmed the recurrent IDH mutations in up to 70% of secondary gliomas and in 10% of AML cases. In addition, the somatic mutation of cancer-associated IDH1 is a point mutation resulting in various amino-acid substituents at Arginine132 (IDH1 R132), a key residue found in the enzyme's active site that when mutated, results in the loss-of-function in metabolizing isocitrate but confers a gain-of-function to produce the oncometabolite 2-hydroxyglutarate (2HG). This in effect defines IDH1 as an oncogene and provides an extraordinary opportunity to discover chemical probes against mutant IDH1 that may translate into much needed new therapies for glioma and AML patients.
This assay aims to perform a synthetic-lethal screen for chemical probes specific for 2HG-producing tumor cells using matched paired cell lines (1) HT-1080-NT fibrosarcoma cell line that overproduces 2HG and (2) HT-1080-IDH1KD cell line which has IDH1 expression knocked-down. Desirable compounds are toxic to the NT fibrosarcoma cell line but not to the IDH1KD cell line. The data in this AID corresponds to the results of the qHTS against the HT-1080 IDH1KD cell line.
[1] Dang L, Jin S, Su SM. IDH mutations in glioma and acute myeloid leukemia. Trends of Mol Med. 2010; 16(9): 387-97.
[2] Dang L et al. Cancer-associated IDH1 mutations produce 2-hydroxyglutarate. Nature. 2010; 465(7300):966.
Molecular Libraries Probe Production Centers Network [MLPCN]
NIH Chemical Genomics Center [NCGC]
Assay Submitter (PI): Lenny Dang Ph.D., Agios Pharmaceuticals
Suspensions of trypsinized HT-1080-IDH1KD cells were dispensed into white, tissue culture-treated, solid 1536-well plates at 5uL/well (750 cells/well final concentration) in RPMI medium supplemented with 5% FBS. Plates were incubated at 37 degrees C for 2 hours, after which 23 nL of compounds or DMSO were delivered to each well using a pin tool. Plates were then incubated at 37 degrees C for an additional 48 hours. CellTiter-Glo viability reagent (Promega) was dispensed into wells (2.5uL/well) and incubated at room temperature for 10 minutes. The plates were measured on a PerkinElmer ViewLux plate reader for luminescent signal (clear filter, 1 sec exp.). DMSO-treated control wells and media-only (no cells) control wells were used to normalize %Activity of identified toxic compounds; DMSO-treated wells corresponded to 0%Activity (100% viability), while media-only controls were used to normalize 100%Activity (0% viability). To minimize variability between cell lines, both HT-1080-NT and HT-1080-IDH1KD lines were dispensed and treated with identical compound series in single batches.
Concentration-response curves were fitted to the signals arising from the resulting luminescence. The concentration-effect curves were then classified based on curve quality (r2), response magnitude and degree of measured activity, and compounds were subsequently categorized based on their curve class.
Potency means the concentration at half of the fitted maximal effect.

Q: For `CC1CNCCN1c1ccc(Cl)cc1` (stereo not given), which “activity, negative = toxicity” value is on record?
A: 1.1%

Q: With `CC(=NCc1ccc2c(c1)OCO2)c1c(O)[nH]c(=O)[nH]c1=O` as the compound, how does the Potency read?
A: 20.6 µM (active)

Q: Which “activity, negative = toxicity” value does the source give for `C[C@]12CCCCC1=CC(=O)C1C2CC[C@@]2(C)C1C[C@@H](F)[C@@H]2O` (stereo not given in full) here?
A: -0.58%

Q: For `COc1ccccc1C1=NCc2nnc(CSC)n2-c2ccc(Cl)cc21`, which “activity, negative = toxicity” value is on record?
A: -20.5%

Q: Which “activity, negative = toxicity” value does the source give for `Cc1ccc(C2CN(C)CC2C(=O)c2ccc(F)cc2)cc1` (stereo not given) here?
A: -14.3%

Q: With `c1ccc(N2Cc3ccccc3-n3nncc3C2)nc1` as the compound, how does the “activity, negative = toxicity” value read?
A: -2.59%

Q: For `CN1CCN(Cc2ccc(OC(F)(F)F)cc2)CC1`, which “activity, negative = toxicity” value is on record?
A: 10.9%

Q: Which “activity, negative = toxicity” value does the source give for `O=c1c2ccccc2nc(/C=C/c2ccco2)n1-c1ccccc1O` here?
A: -27.3%

Q: With `CC(C)n1c(=O)c(C=Nc2ccc(Br)cc2)c(O)n(Cc2ccco2)c1=O` as the compound, how does the “activity, negative = toxicity” value read?
A: -19.8%

Q: Which Potency does the source give for `O=c1c2ccccc2nc(/C=C/c2ccc(F)cc2)n1-c1ccccc1O` here?
A: 20.6 µM (active)

Q: For `CC(C)CN1Cc2cc(N3CCCCC3)ccc2-n2nncc2C1`, which “activity, negative = toxicity” value is on record?
A: 0.618%

Q: With `COC1=CC=C2[C@H]3Cc4ccc(OC)c5c4[C@@]2(CCN3C)C1O5` (stereo not given in full) as the compound, how does the “activity, negative = toxicity” value read?
A: -7.32%

Q: Which Potency does the source give for `CNC(=O)O/N=C(\N)Cc1csc2ccc(Cl)cc12` here?
A: 20.6 µM (active)

Q: With `COc1ccc2c(c1O)-c1cccc3c1[C@@H](C2)N(C)CC3` as the compound, how does the “activity, negative = toxicity” value read?
A: -0.356%

Q: With `CCOC(=O)[C@]12Cc3cc(OC)ccc3[C@H]1N(C(C)C)C(=O)c1ccccc12` as the compound, how does the Potency read?
A: 16.4 µM (active)

Q: With `CCOc1cccc(=NC2CCCCC2)c2c(C)[nH]c(C)c12` as the compound, how does the Potency read?
A: 20.6 µM (active)

Q: For `COc1ccc(N2C(=O)/C(=C/c3ccco3)C(=O)NC2=S)cc1`, which “activity, negative = toxicity” value is on record?
A: 1.76%

Q: With `COC(=O)C1=C(c2ccc(OCc3ccccc3)cc2)C[C@@H]2CC[C@H]1N2C(=O)NCc1ccc(Cl)cc1` as the compound, how does the “activity, negative = toxicity” value read?
A: 2.58%

Q: For `COC(=O)C1=C(c2ccc(C(C)=O)cc2)C[C@@H]2CC[C@H]1N2C(=O)NCCNC(C)=O`, which “activity, negative = toxicity” value is on record?
A: 7.51%

Q: For `O=C(NC(=S)N1C[C@H]2C[C@H](C1)c1cccc(=O)n1C2)c1ccc(F)cc1`, which “activity, negative = toxicity” value is on record?
A: 3.21%

Q: Which “activity, negative = toxicity” value does the source give for `Cc1cccc(NC(=O)OC2CN3CCC2CC3)c1` (stereo not given) here?
A: 5.13%

Q: Which “activity, negative = toxicity” value does the source give for `COC(=O)N1C(c2ccccc2)C1c1ccccc1` (stereo not given) here?
A: 22.5%

Q: Which “activity, negative = toxicity” value does the source give for `Fc1ccc(N2CCN(Cc3ccc4c(c3)OCO4)CC2)cc1` here?
A: -4.13%

Q: For `S=C(NCCc1ccccc1)N1Cc2cc(N3CCOCC3)ccc2-n2nncc2C1`, which “activity, negative = toxicity” value is on record?
A: -18.7%

Q: For `CN1CCc2cc3c(cc2[C@H]1[C@@H]1OC(=O)c2c1ccc1c2OCO1)OCO3`, which “activity, negative = toxicity” value is on record?
A: 3.58%

Q: Which “activity, negative = toxicity” value does the source give for `CCOC(=O)C1(c2ccccc2)CCN(CC(O)c2ccc(NC(C)=O)cc2)CC1` (stereo not given) here?
A: -4.56%

Q: Which Potency does the source give for `CN(C)CC1Oc2ccccc2OC1(O)c1ccccc1` (stereo not given) here?
A: 4.61 µM (active)

Q: With `CCC(=O)OC(Cc1ccccc1)(c1ccccc1)C(C)CN(C)C` (stereo not given) as the compound, how does the “activity, negative = toxicity” value read?
A: -11.7%

Q: Which “activity, negative = toxicity” value does the source give for `COP(=O)(NS(=O)(=O)c1ccccc1)OC` here?
A: 9.88%

Q: For `CCOC(=O)[C@]12Cc3ccccc3[C@H]1N(C1CCCCC1)C(=O)c1cc(OC)ccc12`, which Potency is on record?
A: 3.26 µM (active)

Q: With `Cc1nc2ccccc2c(=O)n1-c1ccc(Cl)cc1Cl` as the compound, how does the “activity, negative = toxicity” value read?
A: -2.58%

Q: With `COc1ccc(C(=O)CC2C(=O)N(C)C(=O)N(C)C2=O)cc1` as the compound, how does the “activity, negative = toxicity” value read?
A: -2.16%

Q: Which “activity, negative = toxicity” value does the source give for `COc1cc(C(=O)N2Cc3ccc(Br)cc3-n3nncc3C2)cc(OC)c1OC` here?
A: 18.9%

Q: For `CCN(CC)CCOC(=O)c1cc2cc(COC)ccc2o1`, which “activity, negative = toxicity” value is on record?
A: 4.54%

Q: Which “activity, negative = toxicity” value does the source give for `CSCCC(c1nnnn1C(C)(C)C)N1CCC(n2c(=O)[nH]c3ccccc32)CC1` (stereo not given) here?
A: -23.7%

Q: With `COc1ccc2c(c1)NP(=S)(c1ccccc1)N2` (stereo not given) as the compound, how does the “activity, negative = toxicity” value read?
A: 17.6%

Q: Which “activity, negative = toxicity” value does the source give for `Cc1cc(C)c2c(c1)NP(=S)(c1ccccc1)N2` (stereo not given) here?
A: -13.9%

Q: Which “activity, negative = toxicity” value does the source give for `C=CCN1C(=O)C2(C(C(=O)OCC)=C(N)Oc3c2c(=O)oc2ccccc32)c2ccccc21` (stereo not given) here?
A: 6.5%

Q: Which “activity, negative = toxicity” value does the source give for `CC1CCCN1CCC(C(N)=O)(c1ccccc1)c1ccccc1` (stereo not given) here?
A: -8.22%

Q: With `c1cc2c(c(NC3=NCCCS3)c1)CCCC2` as the compound, how does the “activity, negative = toxicity” value read?
A: -20.4%

Q: Which “activity, negative = toxicity” value does the source give for `CCOC(=O)CC(SP1(=S)OCC2(CCCCO2)C(C2CCCCO2)O1)C(=O)OCC` (stereo not given) here?
A: 6.11%

Q: With `Cc1cc(C)cc(NC(=S)NC2CC3CCCC(C2)N3Cc2cccs2)c1` (stereo not given) as the compound, how does the Potency read?
A: 12.6 µM (active)

Q: With `CC=C(C)C(=O)OC1CCN2CC=C(COC(=O)C(O)(C(C)OC)C(C)(C)O)C12` (stereo not given) as the compound, how does the “activity, negative = toxicity” value read?
A: 1.21%

Q: For `CCNS(=O)(=O)c1ccc(NC(=O)Nc2cccc(C(F)(F)F)c2)cc1`, which Potency is on record?
A: 11.2 µM (active)

Q: With `Oc1cc2c(cc1O)CN(C(=S)NCCc1ccc(Cl)cc1)CCC2` as the compound, how does the “activity, negative = toxicity” value read?
A: 5.49%

Q: Which “activity, negative = toxicity” value does the source give for `c1cc2c(cc1CCNC1CCCCCC1)OCO2` here?
A: 5.41%

Q: With `Cc1cc2ccccn2c1C(C[N+](=O)[O-])c1c(F)cccc1Cl` (stereo not given) as the compound, how does the Potency read?
A: 10.3 µM (active)

Q: With `CCOC(=O)c1cccc(C2=C(CNC(=O)c3ccncc3)[C@H]3CC[C@@H](C2)N3Cc2ccccc2)c1` as the compound, how does the “activity, negative = toxicity” value read?
A: -5.65%

Q: For `Cc1cc(-c2ccc(N)c(C)c2)ccc1N`, which “activity, negative = toxicity” value is on record?
A: 12.8%

Q: Which “activity, negative = toxicity” value does the source give for `CSc1nc2ccc(C)cc2c(=O)n1-c1cccnc1` here?
A: 0.487%

Q: For `Cc1ncoc1C(=O)NCC1=C(c2cccc3ccccc23)C[C@@H]2CC[C@H]1N2Cc1ccco1`, which “activity, negative = toxicity” value is on record?
A: 3.31%

Q: For `O=c1c2ccccc2[nH]c(=S)n1-c1cccc(Cl)c1`, which “activity, negative = toxicity” value is on record?
A: -12.2%

Q: With `O=C1C2(Cl)C3(Cl)C4(Cl)C(Cl)(Cl)C5(Cl)C3(Cl)C1(Cl)C5(Cl)C24Cl` (stereo not given) as the compound, how does the Potency read?
A: 16.4 µM (active)

Q: Which “activity, negative = toxicity” value does the source give for `CC(=O)Nc1ccc(C(=O)C(Cc2ccccc2)N(C)C)cc1` (stereo not given) here?
A: 2.05%

Q: For `Cc1ccc(OC(=O)N(C)C[C@@H]2OCc3cnnn3CCCC(=O)N([C@H](C)CO)C[C@@H]2C)cc1`, which “activity, negative = toxicity” value is on record?
A: 0.516%
